Results with a measured potency or affinity are listed apart.
Test: miR-122 quantity in Huh7 after inhibitor exposure – cell-based, RT-qPCR, dry powder, orthogonal assay for miR-122 inhibitor project, dose response (AID 687041)
Settings: Huh7 miR-122 level, 48 h; series mostly up to 35 µM; relative miR-122 level (fraction of control): at the top concentration;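 active means compounds lowering miR-122 whose fitted half-maximal concentration is at most twice the top tested dose; inconclusive means flat fit with moderate reduction, or poor fit quality; inactive means the rest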

Relative miR-122 level (fraction of control), inactive:
CCN(CC)C(=O)CN(c1cc2c(cc1OC)oc1ccccc12)S(=O)(=O)c1ccccc1 0.384
Cc1cc(C)c(C)c(S(=O)(=O)NC2CCCCC2)c1C 0.685
CCCCNS(=O)(=O)c1ccc2nc(-c3cccnc3)cc(C(=O)NC(C)CC)c2c1 (configuration not stated) 0.978
Cc1cccc(NS(=O)(=O)c2cc3c(cc2C)NC(=O)CO3)c1 0.95
COc1cccc(N2CCN(C(=O)c3oc4ccccc4c3NC(=O)CCc3cc(OC)no3)CC2)c1 0.682
COc1ccc(S(=O)(=O)Nc2ccc(OC(F)F)cc2)c2cccnc12 1.16
Cc1cc(Cl)c(Cl)cc1S(=O)(=O)NCCCn1ccnc1 0.911
O=S(=O)(Nc1cccc2[nH]ncc12)c1ccc(F)c2ncccc12 0.846
Cc1ccc(C(C)C)cc1S(=O)(=O)Nc1cccnc1 1.21
Cc1cc(C)c(S(=O)(=O)NC2CC3CCC2C3)c(C)c1 (configuration not stated) 0.851
COc1ccc(C)cc1NS(=O)(=O)c1ccc2c(c1)N(C)CCO2 0.687
Cc1cc(C(C)(C)C)cc(S(=O)(=O)NCCO)c1C 1.22

From PubChem BioAssay AID687041 (Broad Institute, 2013)
